Compounds without any hit were thinned out: in the full panel of roughly 79,000, 15% have a hit. Unmarked numbers belong to inactive results. Active and inactive are the calls of the source. Rule as the data show it: active = growth inhibition above about 70%; inactive = the rest.
Key:
[1] = NCI Yeast Anticancer Drug Screen. Data for the rad52 strain (AID 147);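 also: 0% = growth of vehicle-treated control cultures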; conditions: S. cerevisiae rad52 mutant growth inhibition, hits give high values
How it was run: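 Measured: yeast growth inhibition. System: strain with a defined DNA damage repair alteration. Reference: vehicle-treated control cultures.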

[2] = NCI Yeast Anticancer Drug Screen. Data for the rad50EPP+ strain (AID 151);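 also: 0% = growth of vehicle-treated control cultures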; conditions: S. cerevisiae rad50 mutant strain, hits give high values
How it was run: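 One strain with a rad50 alteration (rad50EPP+) was compound-treated, its growth then compared to that of vehicle controls.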

[3] = NCI Yeast Anticancer Drug Screen. Data for the mgt1 strain (AID 153); conditions: S. cerevisiae mgt1 mutant growth inhibition, hits give high values
How it was run: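 After exposure of the mgt1 yeast mutant to compound, growth was measured and reported as inhibition compared with vehicle controls.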

[4] = NCI Yeast Anticancer Drug Screen. Data for the rad50 strain (AID 155);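 also: 0% = growth of vehicle-only cultures of the same strain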; conditions: S. cerevisiae rad50 strain growth inhibition, hits give high values
How it was run: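 A DNA repair-deficient yeast mutant serves as the test organism; compound-induced growth inhibition is calculated against vehicle-treated cells.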

[5] = NCI Yeast Anticancer Drug Screen. Data for the mec2-1 strain (AID 157); conditions: S. cerevisiae mec2-1 strain, hits give high values
How it was run: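 Test agents were screened against the mec2-1 yeast strain, with defined DNA repair or cell cycle alteration. Growth was scored as inhibition against vehicle-only controls.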

[6] = NCI Yeast Anticancer Drug Screen. Data for the rad14 strain (AID 159);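 also: 0% = growth of vehicle-treated control cultures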; conditions: S. cerevisiae rad14 strain growth inhibition, hits give high values
How it was run: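 Vehicle-treated cultures served as the baseline for growth inhibition of a DNA repair-mutant yeast strain exposed to each compound.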

[7] = NCI Yeast Anticancer Drug Screen. Data for the CLN2oe strain (AID 163);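 also: 0% = growth of vehicle-only control cultures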; conditions: S. cerevisiae CLN2oe strain, hits give high values
How it was run: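 Here, growth inhibition in a cell-cycle-altered yeast strain after compound exposure was quantified against vehicle control growth.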

[8] = NCI Yeast Anticancer Drug Screen. Data for the cln2 rad14 strain (AID 165);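 also: 0% = growth equal to vehicle treated cultures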; conditions: S. cerevisiae cln2 rad14 strain, hits give high values
How it was run: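 Growth of compound-exposed yeast (cln2 rad14 genotype) measured and expressed as inhibition relative to vehicle.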

[9] = NCI Yeast Anticancer Drug Screen. Data for the bub3 strain (AID 167); conditions: S. cerevisiae bub3 mutant strain, hits give high values
How it was run: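 Inhibition values come from growth of compound-treated mutant yeast normalised to vehicle-treated controls.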

[10] = NCI Yeast Anticancer Drug Screen. Data for the wt2 strain (AID 169);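 also: 0% = growth of vehicle-treated yeast cultures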; conditions: S. cerevisiae wt2 strain growth inhibition, hits give high values
How it was run: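 Genetically defined yeast strains from a DNA-repair/cell-cycle panel were used. Compound-exposed yeast growth was measured, and the inhibition was calculated relative to vehicle treatment.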

[11] = NCI Yeast Anticancer Drug Screen. Data for the mlh1 strain (AID 171);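 also: 0% = growth of vehicle-treated control cultures of the same strain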; conditions: S. cerevisiae mlh1 strain growth inhibition, hits give high values
How it was run: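 Here the genetically defined yeast mutant is grown with each compound, and the extent to which its growth falls below that of vehicle-exposed cells is reported.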

[12] = NCI Yeast Anticancer Drug Screen. Data for the sgs1 strain (AID 173);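 also: 0% = growth of vehicle-only control cultures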; conditions: S. cerevisiae sgs1 mutant, hits give high values
How it was run: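 Relative growth inhibition, referenced to vehicle, was determined in a yeast strain with a defined alteration affecting DNA damage repair or cell cycle control after compound exposure.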

[13] = NCI Yeast Anticancer Drug Screen. Data for the mlh1 rad18 strain (AID 175); conditions: S. cerevisiae mlh1 rad18 strain growth inhibition, hits give high values
How it was run: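 In this whole-cell yeast screen, a strain with altered DNA damage repair is challenged with compound, and its growth is measured against matched vehicle-treated controls.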

[14] = NCI Yeast Anticancer Drug Screen. Data for the rad18 strain (AID 177); conditions: S. cerevisiae rad18 mutant growth inhibition, hits give high values
How it was run: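 Screen uses a yeast strain with a defined lesion in DNA damage repair; compound effect is read as loss of growth compared to untreated vehicle cultures.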

[15] = NCI Yeast Anticancer Drug Screen. Data for the wt1 strain (AID 149);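 also: 0% = growth of vehicle-treated wt1 cultures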; conditions: S. cerevisiae wt1 strain (SPY 50644) growth inhibition, hits give high values
How it was run: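 Vehicle-normalised growth inhibition; strain wt1; compound exposure.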

[16] = NCI Yeast Anticancer Drug Screen. Data for the sgs1 mgt1 strain (AID 161);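 also: 0% = growth of cultures given vehicle only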; conditions: S. cerevisiae sgs1 mgt1 strain, hits give high values
How it was run: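 Genetically altered yeast, compound exposure, growth inhibition relative to vehicle.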

[17] = at 5.0 µM (retest, dose inferred, filed as 0.5)
[18] = at 50.0 µM (retest, dose inferred, filed as 5.0)

Compound: COC1CCC(O)C(/C=C/[N+](=O)[O-])C1 (stereo not drawn)
- growth inhibition ([1]; at 1.2 µM): 27%
- growth inhibition ([1]; at 3.7 µM): 81% (active)
- growth inhibition ([1]; at 11.0 µM): 99% (active)
- growth inhibition ([1]; at 33.0 µM): 99% (active)
- growth inhibition ([1]; at 100.0 µM): 99% (active)
- growth inhibition ([2]; at 1.2 µM): 6%
- growth inhibition ([2]; at 3.7 µM): 19%
- growth inhibition ([2]; at 11.0 µM): 56%
- growth inhibition ([2]; at 33.0 µM): 94% (active)
- growth inhibition ([2]; at 100.0 µM): 99% (active)
- growth inhibition ([3]; at 1.2 µM): 8%
- growth inhibition ([3]; at 3.7 µM): 63%
- growth inhibition ([3]; at 11.0 µM): 99% (active)
- growth inhibition ([3]; at 33.0 µM): 100% (active)
- growth inhibition ([3]; at 100.0 µM): 99% (active)
- growth inhibition ([4]; at 1.2 µM): 29%
- growth inhibition ([4]; at 3.7 µM): 83% (active)
- growth inhibition [4, 17]: 50%
- growth inhibition ([4]; at 11.0 µM): 99% (active)
- growth inhibition ([4]; at 33.0 µM): 99% (active)
- growth inhibition [4, 18]: 99% (active)
- growth inhibition ([4]; at 50.0 µM): 98.7% (active)
- growth inhibition ([4]; at 100.0 µM): 99% (active)
- growth inhibition ([5]; at 1.2 µM): 5%
- growth inhibition ([5]; at 3.7 µM): 42%
- growth inhibition [5, 17]: 21%
- growth inhibition ([5]; at 11.0 µM): 100% (active)
- growth inhibition ([5]; at 33.0 µM): 99% (active)
- growth inhibition [5, 18]: 100% (active)
- growth inhibition ([5]; at 50.0 µM): 99.6% (active)
- growth inhibition ([5]; at 100.0 µM): 99% (active)
- growth inhibition ([6]; at 1.2 µM): 7%
- growth inhibition ([6]; at 3.7 µM): 42%
- growth inhibition ([6]; at 11.0 µM): 99% (active)
- growth inhibition ([6]; at 33.0 µM): 99% (active)
- growth inhibition ([6]; at 100.0 µM): 99% (active)
- growth inhibition ([7]; at 1.2 µM): 0%
- growth inhibition ([7]; at 3.7 µM): 15%
- growth inhibition ([7]; at 11.0 µM): 99% (active)
- growth inhibition ([7]; at 33.0 µM): 99% (active)
- growth inhibition ([7]; at 100.0 µM): 99% (active)
- growth inhibition [8, 17]: 17%
- growth inhibition [8, 18]: 99% (active)
- growth inhibition ([8]; at 50.0 µM): 89.8% (active)
- growth inhibition ([9]; at 1.2 µM): 4%
- growth inhibition ([9]; at 3.7 µM): 32%
- growth inhibition [9, 17]: 79% (active)
- growth inhibition ([9]; at 11.0 µM): 99% (active)
- growth inhibition ([9]; at 33.0 µM): 99% (active)
- growth inhibition [9, 18]: 100% (active)
- growth inhibition ([9]; at 50.0 µM): 98.7% (active)
- growth inhibition ([9]; at 100.0 µM): 99% (active)
- growth inhibition ([10]; at 1.2 µM): 9%
- growth inhibition ([10]; at 3.7 µM): 66%
- growth inhibition ([10]; at 11.0 µM): 99% (active)
- growth inhibition ([10]; at 33.0 µM): 99% (active)
- growth inhibition ([10]; at 100.0 µM): 99% (active)
- growth inhibition ([11]; at 1.2 µM): 13%
- growth inhibition ([11]; at 3.7 µM): 79% (active)
- growth inhibition ([11]; at 11.0 µM): 99% (active)
- growth inhibition ([11]; at 33.0 µM): 99% (active)
- growth inhibition ([11]; at 100.0 µM): 100% (active)
- growth inhibition ([12]; at 1.2 µM): 13%
- growth inhibition ([12]; at 3.7 µM): 68%
- growth inhibition ([12]; at 11.0 µM): 99% (active)
- growth inhibition ([12]; at 33.0 µM): 99% (active)
- growth inhibition ([12]; at 100.0 µM): 98% (active)
- growth inhibition [13, 17]: 79% (active)
- growth inhibition [13, 18]: 99% (active)
- growth inhibition ([13]; at 50.0 µM): 98.2% (active)
- growth inhibition ([14]; at 1.2 µM): 12%
- growth inhibition ([14]; at 3.7 µM): 65%
- growth inhibition ([14]; at 11.0 µM): 99% (active)
- growth inhibition ([14]; at 33.0 µM): 99% (active)
- growth inhibition ([14]; at 100.0 µM): 99% (active)

Compound: CC(NCCN(C)C)C1CCC2C3CCc4cc(O)ccc4C3CCC12C (stereo not drawn)
- growth inhibition ([15]; at 1.2 µM): -4%
- growth inhibition ([15]; at 3.7 µM): -1%
- growth inhibition ([15]; at 11.0 µM): 7%
- growth inhibition ([15]; at 33.0 µM): 43%
- growth inhibition ([15]; at 100.0 µM): 97% (active)
- growth inhibition ([2]; at 1.2 µM): 26%
- growth inhibition ([2]; at 3.7 µM): 41%
- growth inhibition ([2]; at 11.0 µM): 66%
- growth inhibition ([2]; at 33.0 µM): 90% (active)
- growth inhibition ([2]; at 100.0 µM): 96% (active)
- growth inhibition ([3]; at 1.2 µM): 0%
- growth inhibition ([3]; at 3.7 µM): 1%
- growth inhibition ([3]; at 11.0 µM): 13%
- growth inhibition ([3]; at 33.0 µM): 75% (active)
- growth inhibition ([3]; at 100.0 µM): 97% (active)
- growth inhibition ([4]; at 1.2 µM): 14%
- growth inhibition ([4]; at 3.7 µM): 19%
- growth inhibition [4, 17]: -10%
- growth inhibition ([4]; at 11.0 µM): 57%
- growth inhibition ([4]; at 33.0 µM): 92% (active)
- growth inhibition [4, 18]: 55%
- growth inhibition ([4]; at 50.0 µM): 81% (active)
- growth inhibition ([4]; at 100.0 µM): 93% (active)
- growth inhibition ([5]; at 1.2 µM): 2%
- growth inhibition ([5]; at 3.7 µM): 5%
- growth inhibition [5, 17]: 2%
- growth inhibition ([5]; at 11.0 µM): 14%
- growth inhibition ([5]; at 33.0 µM): 68%
- growth inhibition [5, 18]: 49%
- growth inhibition ([5]; at 50.0 µM): 61.2%
- growth inhibition ([5]; at 100.0 µM): 97% (active)
- growth inhibition ([6]; at 1.2 µM): 3%
- growth inhibition ([6]; at 3.7 µM): 4%
- growth inhibition ([6]; at 11.0 µM): 13%
- growth inhibition ([6]; at 33.0 µM): 65%
- growth inhibition ([6]; at 100.0 µM): 98% (active)
- growth inhibition [16, 17]: 7%
- growth inhibition [16, 18]: 47%
- growth inhibition ([16]; at 50.0 µM): 91.2% (active)
- growth inhibition ([7]; at 1.2 µM): 1%
- growth inhibition ([7]; at 3.7 µM): 1%
- growth inhibition ([7]; at 11.0 µM): 11%
- growth inhibition ([7]; at 33.0 µM): 61%
- growth inhibition ([7]; at 100.0 µM): 95% (active)
- growth inhibition [8, 17]: 35%
- growth inhibition [8, 18]: 29%
- growth inhibition ([8]; at 50.0 µM): 41.7%
- growth inhibition ([9]; at 1.2 µM): 6%
- growth inhibition ([9]; at 3.7 µM): 11%
- growth inhibition [9, 17]: -4%
- growth inhibition ([9]; at 11.0 µM): 33%
- growth inhibition ([9]; at 33.0 µM): 76% (active)
- growth inhibition [9, 18]: 44%
- growth inhibition ([9]; at 50.0 µM): 63.1%
- growth inhibition ([9]; at 100.0 µM): 94% (active)
- growth inhibition ([10]; at 1.2 µM): -1%
- growth inhibition ([10]; at 3.7 µM): 0%
- growth inhibition ([10]; at 11.0 µM): 15%
- growth inhibition ([10]; at 33.0 µM): 84% (active)
- growth inhibition ([10]; at 100.0 µM): 97% (active)
- growth inhibition ([11]; at 1.2 µM): 4%
- growth inhibition ([11]; at 3.7 µM): 4%
- growth inhibition ([11]; at 11.0 µM): 26%
- growth inhibition ([11]; at 33.0 µM): 78% (active)
- growth inhibition ([11]; at 100.0 µM): 97% (active)
- growth inhibition ([12]; at 1.2 µM): 3%
- growth inhibition ([12]; at 3.7 µM): 9%
- growth inhibition ([12]; at 11.0 µM): 42%
- growth inhibition ([12]; at 33.0 µM): 87% (active)
- growth inhibition ([12]; at 100.0 µM): 96% (active)
- growth inhibition [13, 17]: 4%
- growth inhibition [13, 18]: 59%
- growth inhibition ([13]; at 50.0 µM): 82.4% (active)
- growth inhibition ([14]; at 1.2 µM): 22%
- growth inhibition ([14]; at 3.7 µM): 20%
- growth inhibition ([14]; at 11.0 µM): 52%
- growth inhibition ([14]; at 33.0 µM): 91% (active)
- growth inhibition ([14]; at 100.0 µM): 95% (active)

Source: PubChem BioAssay (NCI)
